The results in this text go back to PubChem BioAssay (Tox21).

Records with an inconclusive call do not appear. Activity calls are given as the source filed them. Calls follow the shape of the dose curve; as a rule, active = well fitted curve in the direction sought with a large enough effect in the repeat runs; inconclusive = weak or mixed curves; inactive = no such curve, though single readings can be large; an effect the other way counts as inactive or inconclusive.
% is scaled to controls: 0 for no effect and ±100 for the full control effect.

The first experiment in a line: A CellTox Green Cytotoxicity Assay to monitor cytotoxicity in HepG2 cells - 8 hour (AID 1224890). Also: nearly all actives have a fitted effect of over 45% in size. The conditions noted are these: CellTox Green fluorescence; series mostly up to 76.8 µM; cytotoxicity increase: at the top concentration. The method in brief: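 Nonlytic assay: viable cells exclude the dye, so fluorescence scales with cell death. HepG2 at 600 cells/well, compounds added after 5 h, signal read across 40 h.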
As to `CCCCOC(=O)CCCCC(=O)OCCCC`, the “cytotoxicity increase” value is 0.689% (inactive). As for `O=C(Nc1ccc(C(=O)O)c(O)c1)c1ccccc1`, the “cytotoxicity increase” value is 7.87% [at 35.3 µM] (inactive). Same read-out and setting: in the case of `Cc1ccc(N(CCO)CCO)cc1` it was -8.57% (inactive); in that of `CC(=O)NCCO`, 0.615% (inactive). Still for that read-out and setting: the same measure for `Cc1c(C2(c3cc(Br)c(O)c(Br)c3C)OS(=O)(=O)c3ccccc32)cc(Br)c(O)c1Br`: -29.9% (inactive). Same read-out and setting: in the case of `C=Cc1ccc(OC(C)=O)cc1` it was -0.125% (inactive); in that of `Cc1ccc2c(c1)CCCN2`, 2.4% (inactive); in that of `CNCc1ccc(NC(=O)c2c[nH]c3c2C(=O)CCC3)cc1`, 0.339% (inactive). With `CC(C)COC(=O)c1ccc(O)cc1`, the “cytotoxicity increase” value was 22.1% (inactive). `CSSc1ccoc1C`: the “cytotoxicity increase” value is -4.56% (inactive).

In the case of `Cc1ccc(Cl)cc1N`, the “cytotoxicity increase” value was 2.68% (inactive).

Turning to `C[C@@H]1C[C@H]2[C@@H]3CCC4=CC(=O)C=C[C@]4(C)[C@@]3(F)[C@@H](O)C[C@]2(C)[C@@]1(O)C(=O)COP(=O)(O)O`, the “cytotoxicity increase” value is -3.11% (inactive).

In the case of `Cc1ccc2c(c1[N+](=O)[O-])C(=O)c1ccccc1C2=O`, the “cytotoxicity increase” value was -1.01% [at 35.3 µM] (inactive).

As for `CC(C)(C(=O)c1cccnc1)c1cccnc1`, the “cytotoxicity increase” value is -10.2% [at 35.3 µM] (inactive). The same measure, in the same setting: the same measure for `CCN(Cc1cccc(S(=O)(=O)O)c1)c1ccc(C(=C2C=CC(=[N+](CC)Cc3cccc(S(=O)(=O)O)c3)C=C2)c2ccc(O)cc2S(=O)(=O)[O-])cc1`: -3.35% [at 35.3 µM] (inactive).

The nature of the next experiment: qHTS assay to identify small molecule antagonists of the estrogen receptor alpha (ER-alpha) signaling pathway using the BG1 cell line in the presence of 0.1 nM 17-beta-estradiol - cell viability counter screen (AID 1259241). Also: nearly all actives have a fitted effect of over 40% in size. Also: potency is read from the fitted curve at half-maximal effect. The conditions noted are these: VM7Luc4E2 (BG1) viability, CellTiter-Fluor protease, 22 h, 0.1 nM estradiol agonist added; series mostly up to 92.4 µM; activity change, negative = cytotoxicity: at the top concentration. The method in brief:
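VM7Luc4E2 cells (endogenous full-length ER-alpha, 4xERE-luciferase), cultured 5 days in charcoal-stripped serum, exposed to compounds with 0.1 nM 17beta-estradiol (final) for 22 hr at 37C. Viability read in same wells as live-cell protease fluorescence after 30 min.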
A general note: Quantitative high-throughput screening tests each substance at several concentrations.
For `COC(=O)CC(C(C)=O)C(=O)OC` (centres undefined), the “activity change, negative = cytotoxicity” value is 5.88% (inactive). For the molecule `CC(C)(O)CCc1ccccc1`, the “activity change, negative = cytotoxicity” value was -0.846% (inactive). As for `C=C(C)c1ccccc1`, the “activity change, negative = cytotoxicity” value was 10.2% (inactive). As for `Cc1cccc2sc(N)nc12`, the “activity change, negative = cytotoxicity” value was 1.17% (inactive). With `Nc1cccc2c(N)cccc12`, the Potency is 27.3 µM (active). As to `CC(=O)Oc1cccc(O)c1`, the “activity change, negative = cytotoxicity” value was 6.23% [at 42.5 µM] (inactive). On the same count and under the same terms, in the case of `CCCOC(=O)c1c(Cl)c(Cl)c(Cl)c(Cl)c1C(=O)OCCC` it was -2.57% (inactive); in that of `CCc1ccc(C)cc1`, 8.2% (inactive). Same read-out and setting: the same measure for `COC(OC)OC`: 0% (inactive). Still for that read-out and setting: the same measure for `CCCCCCCCCCCCCOS(=O)(=O)O`: 0.182% (inactive); for `Nc1ccc(F)cc1`: -0.947% (inactive). Consider `CCCCCCCCCCCCCCCCCC(=O)OCC(CC)CCCC` (centres undefined), for which the “activity change, negative = cytotoxicity” value is -1.81% (inactive). The same measure, in the same setting: in the case of `CC(=O)OCCC(C)CC(C)(C)C` (centres undefined) it was -2.18% (inactive).

For the molecule `CCCCCc1ccco1`, the “activity change, negative = cytotoxicity” value is -4.57% [at 42.5 µM] (inactive). In the case of `CC(C)(O)c1coc(S(=O)(=O)NC(=O)Nc2c3c(cc4c2CCC4)CCC3)c1`, the “activity change, negative = cytotoxicity” value was 0.113% (inactive). Still for that read-out and setting: in the case of `Cc1ccc(N(CC2=NCCN2)c2cccc(O)c2)cc1` it was 0.0274% [at 42.5 µM] (inactive); in that of `CC(=O)C(C)=O`, -2.93% (inactive).

Regarding `CC(C)N(C)C`, the “activity change, negative = cytotoxicity” value is 13.3% (inactive).

Regarding `CCC(=O)OCc1ccc(OC)cc1`, the “activity change, negative = cytotoxicity” value is 1.44% (inactive).

With `C[C@@H]1[C@H](O)[C@@H](C)/C=C/C=C\C=C\C=C\C=C\C=C\C=C\[C@H](O[C@@H]2O[C@H](C)[C@@H](O)[C@H](N)[C@@H]2O)C[C@@H]2O[C@](O)(C[C@@H](O)C[C@@H](O)[C@H](O)CC[C@@H](O)C[C@@H](O)CC(=O)O[C@H]1C)C[C@H](O)[C@H]2C(=O)O` (stereo in doubt), the “activity change, negative = cytotoxicity” value is -18.2% (inactive). As for `O=C(NC(Cc1cc(=O)[nH]c2ccccc12)C(=O)O)c1ccc(Cl)cc1` (centres undefined), the “activity change, negative = cytotoxicity” value was 0.708% [at 42.5 µM] (inactive). Consider `O=C(O)c1ccc(O)cc1O`, for which the “activity change, negative = cytotoxicity” value is 7.55% (inactive). The same measure, in the same setting: the same measure for `CN1C(CSCC(F)(F)F)Nc2cc(Cl)c(S(N)(=O)=O)cc2S1(=O)=O` (centres undefined): 1.15% [at 42.5 µM] (inactive); for `CCCCOC(=O)CCCCC(=O)OCCCC`: 1.23% (inactive); for `O=C(Nc1ccc(C(=O)O)c(O)c1)c1ccccc1`: 0.567% [at 42.5 µM] (inactive). Consider `Cc1ccc(N(CCO)CCO)cc1`, for which the “activity change, negative = cytotoxicity” value is -0.673% (inactive). Regarding `CC(=O)NCCO`, the “activity change, negative = cytotoxicity” value was 1.17% (inactive). On to `Cc1c(C2(c3cc(Br)c(O)c(Br)c3C)OS(=O)(=O)c3ccccc32)cc(Br)c(O)c1Br`, for which the Potency was 13.3 µM (active). Turning to `C=Cc1ccc(OC(C)=O)cc1`, the “activity change, negative = cytotoxicity” value was -2.92% (inactive). Still for that read-out and setting: in the case of `Cc1ccc2c(c1)CCCN2` it was -27.1% (inactive); in that of `CNCc1ccc(NC(=O)c2c[nH]c3c2C(=O)CCC3)cc1`, -20.9% (inactive). For the molecule `CC(C)COC(=O)c1ccc(O)cc1`, the “activity change, negative = cytotoxicity” value was -3.64% (inactive). Regarding `CSSc1ccoc1C`, the “activity change, negative = cytotoxicity” value is 0.365% (inactive).

Take `Cc1ccc(Cl)cc1N`: the “activity change, negative = cytotoxicity” value was 8.48% (inactive). On to `C[C@@H]1C[C@H]2[C@@H]3CCC4=CC(=O)C=C[C@]4(C)[C@@]3(F)[C@@H](O)C[C@]2(C)[C@@]1(O)C(=O)COP(=O)(O)O`, for which the “activity change, negative = cytotoxicity” value was 4.58% (inactive).

Regarding `Cc1ccc2c(c1[N+](=O)[O-])C(=O)c1ccccc1C2=O`, the “activity change, negative = cytotoxicity” value is 3.52% [at 42.5 µM] (inactive). Take `CC(C)(C(=O)c1cccnc1)c1cccnc1`: the “activity change, negative = cytotoxicity” value was 0.0044% [at 42.5 µM] (inactive).

Consider `CCN(Cc1cccc(S(=O)(=O)O)c1)c1ccc(C(=C2C=CC(=[N+](CC)Cc3cccc(S(=O)(=O)O)c3)C=C2)c2ccc(O)cc2S(=O)(=O)[O-])cc1`, for which the Potency is 16.6 µM (active).

The nature of the next experiment: qHTS assay to identify small molecule antagonists of the androgen receptor (AR) signaling pathway using the MDA cell line in the presence of 0.5 nM R1881 - cell viability counter screen (AID 1259242). Also: nearly all actives have a fitted effect of over 45% in size. Also: potency is read from the fitted curve at half-maximal effect. The conditions noted are these: MDA-kb2 viability, CellTiter-Fluor protease fluorescence, 16 h; series mostly up to 92.4 µM; viability change, negative = cytotoxic: at the top concentration. The method in brief:
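R1881 at 0.5 nM final stimulated MDA-kb2 cells during 16 hr compound treatment at 37C. Cytotoxicity read: CellTiter-Fluor fluorescence after 30 min.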
As to `C=C(C)c1ccccc1`, the “viability change, negative = cytotoxic” value was 2.77% (inactive). On the same count and under the same terms, the same measure for `CCCOC(=O)c1c(Cl)c(Cl)c(Cl)c(Cl)c1C(=O)OCCC`: -3.66% (inactive); for `CCCCCCCCCCCCCCCCCC(=O)OCC(CC)CCCC` (centres undefined): 1.49% (inactive); for `CCCCCc1ccco1`: -1.07% [at 42.5 µM] (inactive). In the case of `CC(C)(O)c1coc(S(=O)(=O)NC(=O)Nc2c3c(cc4c2CCC4)CCC3)c1`, the “viability change, negative = cytotoxic” value is 1.06% (inactive).

`CC(=O)C(C)=O`: the “viability change, negative = cytotoxic” value is 2.11% (inactive). For the molecule `CCC(=O)OCc1ccc(OC)cc1`, the “viability change, negative = cytotoxic” value is -0.099% (inactive). Still for that read-out and setting: the same measure for `O=C(O)c1ccc(O)cc1O`: 2.53% (inactive). On the same count and under the same terms, in the case of `CCCCOC(=O)CCCCC(=O)OCCCC` it was 4.83% (inactive). `CC(=O)NCCO`: the “viability change, negative = cytotoxic” value was 3.48% (inactive). For the molecule `Cc1c(C2(c3cc(Br)c(O)c(Br)c3C)OS(=O)(=O)c3ccccc32)cc(Br)c(O)c1Br`, the Potency is 10.5 µM (active).

Consider `Cc1ccc2c(c1)CCCN2`, for which the “viability change, negative = cytotoxic” value was 2.56% (inactive). On the same count and under the same terms, the same measure for `CNCc1ccc(NC(=O)c2c[nH]c3c2C(=O)CCC3)cc1`: -7.39% (inactive). In the case of `CC(C)COC(=O)c1ccc(O)cc1`, the “viability change, negative = cytotoxic” value is -5.26% (inactive). Regarding `CSSc1ccoc1C`, the “viability change, negative = cytotoxic” value was -2.66% (inactive). As to `Cc1ccc(Cl)cc1N`, the “viability change, negative = cytotoxic” value was 5.59% (inactive).
